The text below walks through data of PubChem BioAssay.

Test [1] can be described thus: compound effects on lung adenocarcinoma cell viability – A549, calcein-AM fluorescence, 48 h, basal, profiling panel (AID 1162). Further: test concentration not given here. The conditions noted are these: higher = more signal.
Test [2] is described as follows: compound effects on differentiated 3T3-L1 adipocyte viability – cell-based, 3T3-L1 adipocytes, calcein-AM fluorescence, 48 h, basal, profiling panel (AID 1163). Further: test concentration not given here. The conditions noted are these: 3T3-L1 adipocytes viability, higher = more signal.
Test [3] can be described thus: compound effects on hepatocellular carcinoma cell viability – HepG2, calcein-AM fluorescence, 48 h, basal, profiling panel (AID 1164). Further: test concentration not given here. The conditions noted are these: higher = more signal.
Test [4] can be described thus: compound effects on multiple myeloma cell viability – MM1S, calcein-AM fluorescence, 48 h, basal, profiling panel (AID 1165).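 Further: viability of MM1S multiple myeloma cells under basal unstimulated conditions; test concentration not given here.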 The following applies: higher = more signal.
Test [5] can be described thus: calcein-AM signal in unstimulated myeloma cells – cell-based, calcein-AM fluorescence, 48 h, PK04 Diversity Set, profiling panel (AID 1166).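 Further: cells grown under basal conditions without added stimulus; test concentration not given here.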 The conditions noted are these: RPMI8226 myeloma viability, higher = more signal.
A short description of test [6]: JC-1 mitochondrial signal, unstimulated HepG2 cells – cell-based, JC-1 fluorescence, 24 h, 100 nL compound, profiling panel (AID 1167). Further: test concentration not given here. The following applies: HepG2 mitochondrial potential, higher = more signal.
Test [7] in a line: JC-1 mitochondrial signal, unstimulated adipocytes – cell-based, JC-1 fluorescence, 3T3-L1 adipocytes, 24 h, 100 nL compound, profiling panel (AID 1168). Further: test concentration not given here. The following applies: JC-1 mitochondrial fluorescence, higher = more signal, called active from +8 up or from −8 down.
The nature of test [8]: JC-1 mitochondrial signal, unstimulated myeloma cells – cell-based, JC-1 fluorescence, RPMI8226, 24 h, 100 nL compound, profiling panel (AID 1169). Further: test concentration not given here. The conditions noted are these: JC-1 mitochondrial potential fluorescence, higher = more signal.
Test [9] can be described thus: JC-1 mitochondrial signal, unstimulated MM1S myeloma – cell-based, JC-1 fluorescence, 24 h, 100 nL compound, profiling panel (AID 1170). Further: test concentration not given here. The following applies: MM1S mitochondrial potential, higher = more signal.
The nature of test [10]: resazurin metabolic signal in A549 cells – cell-based, resazurin fluorescence, 24 h, PK04 Diversity Set, profiling panel (AID 1171). Further: test concentration not given here. The conditions noted are these: A549 viability, higher = more signal, called active from +8 up or from −8 down.
Test [11] is described as follows: resazurin metabolic signal in HepG2 cells – cell-based, resazurin fluorescence, 24 h, PK04 Diversity Set, profiling panel (AID 1172). Further: test concentration not given here. The conditions noted are these: HepG2 viability, higher = more signal.
Test [12] can be described thus: budding yeast growth changes without added modifier – OD600, strain BY4716, 24 h, basal condition, primary screen (AID 1173). The following applies: S. cerevisiae BY4716 growth, OD600, 24 h; higher = more signal, called active from +8 up or from −8 down.
A short description of test [13]: viability profiling in MM1S myeloma cells – cell-based, resazurin fluorescence, basal, 24 h, PK04 Diversity Set, profiling panel (AID 1174). Further: test concentration not given here. The conditions noted are these: higher = more signal, called active from +8 up or from −8 down.
Test [14] deals with Dihydroorotate dehydrogenase (quinone), mitochondrial (Plasmodium falciparum (isolate 3D7)) (UniProt Q08210). As to the kind of experiment: inhibition of P. falciparum DHODH – biochemical, C-terminal His tag, absorbance 600 nm, primary screen (AID 1175).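 Further: recombinant parasite enzyme with a five histidine tag at its C terminus; test concentration not given here.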 The conditions noted are these: PfDHODH enzyme, DCIP absorbance 600 nm; higher = more signal, called active from +8 up or from −8 down.

Test [15] can be described thus: inhibition of PAO1 biofilm formation – strain PAO1, LB-PBS medium, absorbance 600 nm, primary screen (AID 1176). Further: test concentration not given here. The conditions noted are these: P. aeruginosa PAO1 growth/biofilm, A600, 12 h; higher = more signal.
The nature of test [16]: growth modulation of vineyard yeast isolate – strain RM11-1a, OD600, basal, 24 h, primary screen (AID 1177).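 Further: cultures grown under basal conditions with no added stressor; test concentration not given here.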 The following applies: S. cerevisiae RM11-1a growth, OD600, 24 h; higher = more signal, called active from +8 up or from −8 down.
Test [17] in a line: growth of efflux-deficient E. coli DRC39 – strain DRC39, OD650, 24 h, E. coli filamentation inducers, primary screen (AID 1178).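 Further: growth measured as culture turbidity by optical density at 650 nm; test concentration not given here.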 The following applies: E. coli DRC39 acrAB, higher = more signal, called active from +8 up or from −8 down.
Test [18] can be described thus: growth of efflux-deficient E. coli DRC39 – strain DRC39, OD650, 48 h, E. coli filamentation inducers, primary screen (AID 1179).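 Further: screen aims at cell division blockers that make cells filament.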 The following applies: E. coli DRC39 delta-acrAB growth, higher = more signal, called active from +8 up or from −8 down.
Test [19] is described as follows: viability profiling in RPMI8226 myeloma cells – cell-based, resazurin fluorescence, basal, 24 h, PK04 Diversity Set, profiling panel (AID 1180).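 Further: RPMI8826 multiple myeloma cell line at 5000 cells per well; test concentration not given here.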 The following applies: higher = more signal.
The target in test [20] is E3 ubiquitin-protein ligase XIAP (Homo sapiens) (UniProt P98170). Nature of the test: small molecules binding XIAP protein – biophysical, small-molecule microarray, fluorescence 635 nm, primary screen (AID 1181).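 Further: score merges 667 nm emission and signal to noise over triplicate slides.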 The conditions noted are these: higher = more signal.

Active and inactive are the calls of the source. Unless noted, how the calls were made is not given here.

Sequence of Dihydroorotate dehydrogenase (quinone), mitochondrial (Plasmodium falciparum (isolate 3D7)) (Q08210 whole entry, looked up): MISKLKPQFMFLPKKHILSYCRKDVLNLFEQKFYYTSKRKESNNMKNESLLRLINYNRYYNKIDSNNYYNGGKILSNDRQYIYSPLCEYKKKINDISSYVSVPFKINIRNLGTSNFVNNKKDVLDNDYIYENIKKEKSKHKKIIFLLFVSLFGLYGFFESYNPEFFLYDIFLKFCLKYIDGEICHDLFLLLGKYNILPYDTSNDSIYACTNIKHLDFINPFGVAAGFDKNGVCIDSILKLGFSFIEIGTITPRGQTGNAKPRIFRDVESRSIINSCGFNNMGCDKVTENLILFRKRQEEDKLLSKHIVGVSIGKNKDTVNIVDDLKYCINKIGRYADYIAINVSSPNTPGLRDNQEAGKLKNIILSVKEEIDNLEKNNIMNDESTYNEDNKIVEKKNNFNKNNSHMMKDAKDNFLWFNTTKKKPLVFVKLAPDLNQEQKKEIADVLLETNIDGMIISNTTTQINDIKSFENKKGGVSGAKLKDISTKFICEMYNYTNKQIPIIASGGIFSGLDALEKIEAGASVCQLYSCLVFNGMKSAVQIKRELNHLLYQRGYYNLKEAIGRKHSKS
Sequence of E3 ubiquitin-protein ligase XIAP (Homo sapiens) (P98170 whole entry, looked up): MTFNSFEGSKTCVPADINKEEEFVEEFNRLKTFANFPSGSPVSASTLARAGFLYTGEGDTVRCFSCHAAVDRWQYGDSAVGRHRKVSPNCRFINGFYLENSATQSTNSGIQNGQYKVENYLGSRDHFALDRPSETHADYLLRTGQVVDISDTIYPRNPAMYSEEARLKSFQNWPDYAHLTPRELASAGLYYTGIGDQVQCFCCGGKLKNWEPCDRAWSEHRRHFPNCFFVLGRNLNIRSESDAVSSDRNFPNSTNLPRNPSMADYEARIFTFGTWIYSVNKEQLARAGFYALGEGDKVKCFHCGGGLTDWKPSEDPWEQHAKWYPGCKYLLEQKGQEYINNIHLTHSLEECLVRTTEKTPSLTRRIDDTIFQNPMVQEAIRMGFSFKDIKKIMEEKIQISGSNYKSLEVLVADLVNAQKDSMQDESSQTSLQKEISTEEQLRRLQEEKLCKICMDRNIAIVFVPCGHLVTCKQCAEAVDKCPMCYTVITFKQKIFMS

Take `C=CCOC(=O)[C@H]1[C@@H]2C(=O)O[C@@H](c3ccccc3)[C@@H](c3ccccc3)N2[C@@H](c2ccc(OCCOC(=O)[C@H]3C[C@H]4C(=O)N[C@@H](CCCCNC(C)=O)C(=O)N4[C@H]3c3ccc(O)cc3)cc2)[C@]12C(=O)Nc1ccc(I)cc12`: the z-score was -0.143 in [1]; -0.0346 in [2]; -0.251 in test [3]; -2.94 in test [4]; -2.69 in [5]; 1.46 in [6]. In addition, the z-score in test [7] was 0.585 (inactive); in [8] it was -0.538; in test [9] it was -1.44; in test [10] it was 0.974 (inactive); in test [11] it was 0.452; in test [12] it was -0.371 (inactive). For the same compound, the z-score in [13] is -1.18 (inactive); in test [15], 1.14 (inactive); in [16] it was 1.38 (inactive); in test [17] it was -1.83 (inactive); in [18], -1.16 (inactive); in [19], -0.745. The values for the composite z-score in test [14] and in [20] were -0.325 (inactive) and -0.0784, respectively.
Regarding `COCCOC(=O)N1C(=O)[C@@]2(c3cc(C#CCC(C(=O)OC)C(=O)OC)ccc31)[C@H](C(=O)N1CCN(c3ncccn3)CC1)[C@H]1C(=O)O[C@H](c3ccccc3)[C@H](c3ccccc3)N1[C@@H]2c1ccccc1OCCO`, the z-score in test [1] was 0.0182; in [2], 0.462; in test [3], -0.481; in [4], -0.748; in test [5], 0.297; in test [6], 1.37. Besides, the z-score was 1.39 (inactive) in test [7]; -0.182 in test [8]; -1.2 in test [9]; -0.174 (inactive) in [10]; -0.354 in [11]; 1.51 (inactive) in [12]. In addition, the z-score was -0.0626 (inactive) in test [13]; 3.78 (inactive) in test [15]; 2.75 (inactive) in [16]; 0.284 (inactive) in [17]; 0.0336 (inactive) in test [18]; -0.5 in test [19]. Also, the composite z-score in [14] is -1.42 (inactive); in test [20] it was -0.0749.
For the compound `C=CC[C@@]12N=C(c3ccc(OCCCO)cc3)O[C@@H]1c1ccccc1N(C)C2=O`, the z-score in test [1] was -0.588; in test [2] it was 0.596; in test [3] it was -1.33; in test [4], -1.79; in test [5], -2.61; in [6] it was 0.0239. Moreover, the z-score in [7] was 1.51 (inactive); in test [8], -1.12; in test [9] it was -0.767; in test [10], -0.0732 (inactive); in test [11] it was -0.0241; in test [12] it was -0.926 (inactive). For the same compound, the z-score is -2.53 (inactive) in test [13]; 0.0684 (inactive) in [15]; 1.46 (inactive) in [16]; 0.817 (inactive) in test [17]; 1.18 (inactive) in test [18]; -0.912 in test [19]. In addition, the composite z-score in test [14] was 0.579 (inactive); in [20], 0.368.
Regarding `CO[C@H]1O[C@H](CO)[C@@H](OC(=O)Nc2ccc(Oc3ccccc3)cc2)[C@H](OC(=O)Nc2ccc3c(c2)OCO3)[C@H]1OC(=O)Nc1ccc2c(c1)OCO2`, the z-score in test [1] is -0.331; in test [2], 0.377; in [3], 0.106; in [4] it was -0.789; in test [5] it was -0.594; in [6], -0.185. In addition, the z-score in test [7] was 2.17 (inactive); in test [8] it was -0.583; in [9], 0.818; in test [10], 0.104 (inactive); in test [11] it was -0.692; in test [12], 0.759 (inactive). Besides, the z-score was 0.0487 (inactive) in [13]; 2.07 (inactive) in [15]; 1.11 (inactive) in [16]; 1.65 (inactive) in test [17]; 0.0431 (inactive) in test [18]; 0.404 in test [19]. Besides, the composite z-score in [14] is -0.227 (inactive); in [20], -0.0795.
Turning to `COc1ccc([Si](C)(C)[C@H]2[C@H](CCO)O[C@@]3(C(=O)N(Cc4ccc(N(C=O)c5ccccc5)cc4)c4ccccc43)[C@@H]2C)cc1`, the z-score in [1] is -0.585; in test [2], -1.32; in test [3], -2.76; in test [4], -1.48; in test [5] it was -3.78; in test [6] it was 0.119. Moreover, the z-score in [7] is -0.393 (inactive); in test [8], -1.03; in [9], -1.88; in test [10], -1.68 (inactive); in [11] it was -1.57; in test [12], 1.83 (inactive). The z-score is -3.71 (inactive) in test [13]; 2.06 (inactive) in test [15]; 4.71 (inactive) in test [16]; 0.216 (inactive) in [17]; -0.495 (inactive) in test [18]; -2.77 in [19]. Besides, the composite z-score in test [14] was 0.041 (inactive); in test [20] it was -0.163.
Turning to `[N-]=[N+]=Nc1ccccc1[C@H]1OC(c2ccc(OCCCO)cc2)=N[C@@]1(CCS(=O)(=O)c1ccccc1)C(=O)NCC(O)CO` (stereo not given in full), the z-score in test [1] is -0.0714; in test [2] it was 0.638; in [3], 0.0911; in [4], -0.826; in test [5], 0.395; in [6], -1.16. For the same compound, the z-score in [7] was -0.22 (inactive); in test [8], 0.311; in [9], -0.0714; in [10], 0.859 (inactive); in test [11], -0.14; in [12], -0.484 (inactive). The z-score was -0.0646 (inactive) in [13]; 0.854 (inactive) in [15]; -0.129 (inactive) in test [16]; -0.117 (inactive) in test [17]; -0.878 (inactive) in test [18]; -0.389 in test [19]. Also, the composite z-score is 1.01 (inactive) in [14] and 0.0727 in [20].
On to `C[N+](C)(C)CCCCNC(=O)[C@@H]1C[C@@H]2C(=O)N[C@@H](Cc3ccccc3)C(=O)N2[C@@H]1c1cccc(OCCO)c1`, for which the z-score in test [1] is 1.49; in test [2], -0.764; in [3] it was 0.215; in [4], 0.367; in test [5], 0.0971; in test [6], 1.58. Moreover, the z-score in [7] is 0.924 (inactive); in test [8] it was 0.219; in [9] it was -0.493; in [10], -0.337 (inactive); in test [11], -0.278; in [12], -0.143 (inactive). Moreover, the z-score in test [13] was 0.548 (inactive); in [15], -0.226 (inactive); in [16], 0.145 (inactive); in test [17] it was 0.994 (inactive); in test [18], 1.31 (inactive); in test [19], 0.0965. Besides, the composite z-score in [14] is -24.9 (active); in test [20], -0.138.
With `C=C[C@@H](COC(=O)OC(C)(C)C)N(Cc1ccc(OC)cc1)S(=O)(=O)c1ccc(Br)cc1`, the z-score in [1] is 1.39; in test [2] it was 0.332; in [3] it was -0.002; in test [4], -3.08; in test [5], -1.36; in test [6], -0.997. In addition, the z-score was -0.239 (inactive) in test [7]; -0.525 in [8]; 0.101 in [9]; 1.74 (inactive) in test [10]; 0.163 in test [11]; 0.119 (inactive) in [12]. For the same compound, the z-score in [13] was 0.67 (inactive); in [15] it was -0.177 (inactive); in [16], 0.378 (inactive); in test [17], -0.807 (inactive); in [18] it was -0.667 (inactive); in test [19], -0.918. Moreover, the composite z-score in test [14] is -0.316 (inactive); in test [20], 0.1.
For `C=C[C@H](C)[C@@H](OC(=O)Nc1ccc(OC)cc1)c1ccc(O)c2ccccc12`, the z-score in test [1] was -1.17; in test [2], 0.323; in test [3], -1.54; in [4] it was -2.78; in test [5], -4.12; in test [6], -3.42. The z-score is -1.19 (inactive) in test [7]; -1.01 in [8]; -1.94 in [9]; -1.12 (inactive) in test [10]; -1.31 in test [11]; -18.2 (active) in test [12]. Besides, the z-score in test [13] was -4.56 (inactive); in test [15] it was 0.802 (inactive); in test [16], -21.8 (active); in test [17], 1.42 (inactive); in test [18], 0.525 (inactive); in test [19], -2.9. The composite z-score is -2.51 (inactive) in test [14] and -0.196 in test [20].
